Hits are enriched below; roughly 3.4% of the tested compounds scored in any of these assays.
NR2F2 inh: NR2F2 transcriptional activity inhibitors, primary screen, cell-based, luciferase reporter, HEK293T, luminescence | COUP transcription factor 2 (Homo sapiens), P24468 | HEK293T NGFI-A luciferase reporter | inhibition, % at 8.6 µM | 370,000 compounds, 0.7% hits;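 active = inhibition above a per-plate cutoff, mean inhibition of test wells between control levels plus 3 SD, cut at about 38% in these data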;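 also: cells cotransfected with COUP-TFII expression vector driving the NGFI-A reporter; 0% = median of COUP-TF2 test wells and 100% = reporter-only cells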
SMARCA2 activ: SMARCA2 (BRM) function activators, primary screen, cell-based, luminescence, high throughput. MG213 cells, MMTV-luciferase reporter, dexamethasone, overnight. activation, % at 9.1 µM. 370,000 compounds, 1% hits; in the data active = activation above about 7.8%;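 also: 0% = vehicle wells and 100% = reference activator wells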
FXN GAA850 act: FXN promoter activators, primary screen, cell-based, luciferase luminescence, HEK293 lucGAA850; activation, % at 6 µM; AID 540364, 2011; HEK293 lucGAA850 FXN promoter luciferase reporter, 24 h; percent of 10 µM SAHA response; 360,000 compounds, 0.56% hits;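 active = activation above the average of all compounds screened plus 3 SD, cutoff fixed separately per campaign, cut at about 7.5% in these data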;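 also: 0% = DMSO wells and 100% = 10 µM SAHA wells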
H9c2 protect: cardioprotection against H2O2-induced cell death, primary screen, uHTS, H9c2 cells, ATPLite luminescence | AID 588492, 2011 | H9c2 cardiomyocytes, H2O2 injury protection, 2 h | protection from H2O2 cell death, % at 20 µM | 360,000 compounds, 0.63% hits;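 active = compounds giving at least 50% protection of heart cells from peroxide-induced death in the single-dose screen, raw or plate-pattern-corrected value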;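 also: 0% = DMSO wells with peroxide and 100% = DMSO wells without peroxide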
Gli-Sufu block: Gli-Sufu pathway antagonists, primary screen, luciferase luminescence, Sufu-KO-LIGHT cells, uHTS; Sufu-KO-LIGHT fibroblasts, Gli luciferase reporter luminescence; 340,000 compounds, 0.74% hits; inhibition, % at 5 µM;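 active = inhibition above about 55%, limit read from the data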;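 also: 0% = DMSO-treated cells and 100% = wells with medium but no cells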
GalR3 antag: GalR3 antagonists in HEK293 cells, primary screen, cell-based, fluorescence readout; Galanin receptor type 3 (Homo sapiens), O60755; HEK293 GalR3-CNG cAMP membrane potential fluorescence; galR3 body fused to GalR1 C-terminus; inhibition, % at 3 µM; 360,000 compounds, 0.44% hits; AID 651719, 2012;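 active = inhibition above the screen-wide average plus 3 SD, cut at about 13% in these data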;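 also: forskolin and galanin both at EC90 stimulate the cells; cAMP rise reported by CNG channel membrane potential dye signal; 0% = forskolin plus galanin with DMSO and 100% = forskolin alone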
Target sequence (O60755 1-299 limits assumed): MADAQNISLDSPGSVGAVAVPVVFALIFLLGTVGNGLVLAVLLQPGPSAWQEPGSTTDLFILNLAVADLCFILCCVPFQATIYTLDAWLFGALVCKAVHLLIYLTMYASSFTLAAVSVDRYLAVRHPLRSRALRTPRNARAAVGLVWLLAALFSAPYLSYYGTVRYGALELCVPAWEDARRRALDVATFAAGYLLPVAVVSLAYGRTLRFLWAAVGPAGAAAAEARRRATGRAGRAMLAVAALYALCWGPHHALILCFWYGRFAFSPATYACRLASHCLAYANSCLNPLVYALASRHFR
The depositor's hits bear a star; · = no result shown.

SMILES	NR2F2 inh	SMARCA2 activ	FXN GAA850 act	H9c2 protect	Gli-Sufu block	GalR3 antag
CCOc1ccc2[nH]c(=O)c(CN(Cc3cccs3)C(CC)c3nnnn3C(C)(C)CC)cc2c1 (stereo not drawn)	-1	-1	3	67*	3	-5
O=C(NC1CCCC1)c1ccc(COc2ccccc2)o1	-17	-1	·	·	·	·
COc1ccnc(Oc2ccc(F)cc2)c1C(=O)N/C=N/OCc1ccc(Cl)cc1Cl	3	1	-1	51*	-10	2
CCCCn1nc(NC(=O)c2cccs2)c2cc3ccccc3nc21	13	1	-4	56*	-13	-3
COC(=O)C1CN(C2CCCC2)CCS(=O)(=O)N1Cc1ccccc1 (stereo not drawn)	2	0	·	·	·	·
CC(OC(=O)c1cc(-c2cccnc2)nc2ccccc12)C(=O)Nc1ccc2ccccc2c1 (stereo not drawn)	4	-2	3	67*	7	0
Cc1ccc(NC(=O)/C=C/C(=O)O)c([N+](=O)[O-])c1	-4	7.8*	-1	8	5	-11
Cc1ccc(-c2nn3c(-c4ccco4)nnc3c3ccccc23)cc1S(=O)(=O)NCC1CCCO1 (stereo not drawn)	15	-2	0	55*	29	-1
Oc1c(N=Nc2ccccn2)ccc2ccccc12	-17	-2	-16	-8	82*	-4
COc1cccc(-c2cc3nc(-c4ccccc4)cc(N4CCN(C(=O)c5ccoc5)CC4)n3n2)c1	20	-5	-2	33	·	-7
CN(C)C(CNS(=O)(=O)c1cc([N+](=O)[O-])ccc1Cl)c1ccco1 (stereo not drawn)	-2	7.8*	2	2	4	3
C=CCN(C(=O)[C@@H](CCCC)[C@@H](O)c1ccc(C(C)=O)cc1)c1ccccc1	-26	-2	·	·	·	·
Cc1cc(C([O-])=C(C(=S)Nc2ccc(F)cc2)[n+]2ccccc2)c(C)n1-c1ccc(F)cc1	-8	4	2	0	5	-6
Cc1cccc(N2C(=O)N3[C@H](c4ccc(F)cc4)[C@@H]4C(=O)N(C5CCCCC5)C(=O)[C@@H]4[C@]3(Cc3ccc(Cl)cc3)C2=O)c1	-1	0	5	-8	5	-9
CCCC/C=C1/[C@H](CC)N(C)C2=N[C@@H](c3ccccc3)CC(=O)N21	-9	·	·	·	·	·
O=C(Nc1ccccc1Oc1ccccc1)c1ccccc1F	-1	9.5*	1	-3	3	-3
CC(C)(C)OC(=O)CC[C@@H](C(=O)NCCCCCCCCCCC(=O)N1CCN(C(=O)OC(C)(C)C)CC1)n1cc(CCCCCNC(=O)OC(C)(C)C)nn1	1	-1	0	16	4	-4
O=C(Cn1[nH]c(=O)c2ccccc2c1=O)N1CC=C(c2ccccc2)CC1	-1	-4	1	48*	22	-1
COc1ccc(C(=O)N2CCN(c3ccc([N+](=O)[O-])c(-n4nc(C)cc4C)c3)CC2)cc1	5	12*	1	-4	-4	-2
CN(c1ccc(OCC(=O)Nc2ccc(S(N)(=O)=O)cc2)cc1)S(=O)(=O)c1ccc(F)cc1	19	-5	1	-23	0	-6
COC(=O)C1CN(Cc2cn(CCOC(C)=O)nn2)CCS(=O)(=O)N1Cc1ccccc1 (stereo not drawn)	-4	-1	·	·	·	·
CCOc1ccc(-n2cc(-c3ccccc3)c3c(=S)nc[nH]c32)cc1	10	-2	5	52*	-3	-7
CC(=O)CCc1ccc(Oc2nc(-c3cccnc3)nc3ccccc23)cc1	23	-3	0	55*	3	-10
CCCCc1nc2sc3c(c2c(=O)[nH]1)CCC3	29	-1	2	70*	-8	-2
COC(=O)c1ccc2c(c1)C(C)(C)C(/C=C/c1ccccc1O)=[N+]2C	-18	0	-7	-19	65*	-4
SMILES	NR2F2 inh	SMARCA2 activ	FXN GAA850 act	H9c2 protect	Gli-Sufu block	GalR3 antag
CCC(C(=O)NC1CCCC1)n1c(-c2ccnc3ccccc23)nc2ccccc21 (stereo not drawn)	6	-2	·	·	·	-8
C[C@H](CO)N1C[C@H](C)[C@@H](CN(C)S(=O)(=O)c2cccs2)Oc2ccc(NC(=O)Nc3ccc4c(c3)OCO4)cc2C1=O	4	1	-1	11	-8	-6
CC(C)CN(C(=O)COC(=O)CCc1nc2ccccc2s1)c1c(N)n(Cc2ccccc2)c(=O)[nH]c1=O	-7	-4	-1	-2	12	-2
Cc1ccc2[nH]c(=O)c(CN(Cc3ccco3)S(=O)(=O)c3c(C)ccc4nsnc34)cc2c1	19	-3	-3	50*	-8	-4
O=C(c1cc(COc2c(F)cccc2F)on1)N1CCCCCC1	-47	7.9*	6	-3	-45	-2
COc1ccc(CCn2c(Br)nc3c2c(=O)[nH]c(=O)n3C)cc1	-2	-1	1	64*	6	-7
CN(C)Cc1csc(NC(=O)Nc2ccccc2Oc2ccccc2)n1	-2	7.9*	4	17	·	-8
O=C(CC1CC2CCC1C2)Nc1nc(-c2ccccn2)cs1 (stereo not drawn)	-5	-1	1	53*	-31	0
O=C(Oc1cccc2c(=O)[nH]ccc12)c1ccccc1	-35	-2	0	80*	-1	1
COC(=O)[C@]12C[C@H](CC(=O)NCCCN3CCCC3=O)C(=O)N(CCc3ccc(OC)c(OC)c3)C1=C[C@H](C1CCCC1)O[C@@H]2C	-11	4	·	·	·	·
O=C1C=CC2(C=C1)O[C@H](Cc1ccccc1)[C@@H](Cc1ccccc1)O2	100*	-13	-15	-20	43	0
CCc1ccc(NC(=O)CSc2ccc(-c3ccccn3)nn2)cc1	2	-1	0	50*	-29	1
CCN1CSC(=S)N(Cc2ccccc2)C1	5	0	-2	-3	63*	-1
O=C(C1CCN(S(=O)(=O)c2ccc3[nH]c(=O)oc3c2)CC1)N1CCCC1	7	2	·	·	·	·
Cc1ccc(C(=O)OCC(=O)N(C)C2CCS(=O)(=O)C2)cc1S(=O)(=O)N1CCCCC1 (stereo not drawn)	4	1	-3	5	1	-5
CN(CC(=O)Nc1cccc(F)c1)C(=O)CCc1nc2ccccc2c(=O)[nH]1	2	-2	2	65*	2	1
COc1cccc(Nc2nc(-c3sc(C)nc3C)cs2)c1	-12	3	6	4	21	-10
O=C(O)c1ccc(N=Nc2c(O)[nH]c3ccc(Br)cc23)cc1	-17	6	4	2	-69	-4
Cc1ccc(S(=O)(=O)N2CCN(C(=O)c3cc(=O)[nH]c4ccccc34)CC2)c(C)c1	8	-2	0	72*	-19	-3
COc1ccc(N2CCN(CC(=O)NC(=O)NC(C)(C)C)CC2)cc1	-3	-4	1	-1	-3	-5
COc1cc(OC)c(OC)cc1/C=C/c1cc(C(=O)O)c2ccccc2n1	-8	3	4	-7	-1	-6
CCOC(=O)COc1ccc2c3c(c(=O)oc2c1)CCCC3	-6	-1	0	55*	3	0
Cc1nnc(SCc2nc3ccccc3s2)n1-c1ccccc1	-5	7	7	-6	-11	0

From PubChem
